Screening results: PubChem BioAssay, National Center for Advancing Translational Sciences (NCATS)
This is a sample that favours compounds with a hit; in the whole collection about 15% have one here.
HCV inh: inhibitors of hepatitis C virus infection; hit rate 3.4% among 340,000; Huh7.5.1 HCVcc-Cre infection, luciferase reporter, 44 h; Potency, µM (doses to about 41.8 µM), for the others: at the highest dose activity change, negative = inhibition, most hits filed as inhibitors; AID 651820; note: potency is the fitted concentration of half-maximal effect; % is set by controls: 0 for no effect and ±100 for the full control effect
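Cells (1,000/well) were plated 4 h before compound, then infected with HCVcc-Cre virus (~0.5 moi). After 44 h further culture, infection was read as luciferase luminescence following a 15 min substrate incubation at room temperature.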
HCMV antiviral: human cytomegalovirus inhibition. hit rate 4.5% among 410,000. activity change, negative = inhibition, % at 57.5 µM. HFF cells, HCMV-luciferase reporter, 72 h; active compounds read low; in the data active = activity change below about -60%; inconclusive = no clear call, values can overlap the other calls; inactive = above about -39%; note: % is set by controls: 0 for no effect and ±100 for the full control effect
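After 16 h attachment at 37C, HFF cells received test compound and HCMV-luciferase (1 PFU/cell); reporter luminescence read 72 h later, data normalized against buffer-only and known inhibitor Salinomycin.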
Pf growth 48h: inhibits P. falciparum growth in the first generation, 48 h; P. falciparum luciferase growth in erythrocytes, 48 h; Potency, µM (titrated, usually from 28.7 µM), for inactives: at the highest dose activity change, negative = inhibition, usual class: inhibitors; hit rate 5.9% among 310,000; note: potency is the fitted concentration of half-maximal effect; % is set by controls: 0 for no effect and ±100 for the full control effect
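Here the parasites carry a stable luciferase gene and grow inside erythrocytes in Albumax-based RPMI medium with compound for one erythrocytic cycle. Activity is scored as loss of luminescent signal.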
Pf growth 96h: P. falciparum growth inhibition at 96 hour, primary screen for plastid delayed-death inhibitors; Potency, µM (highest dose often 28.7 µM), for the others: top-dose activity change, negative = inhibition, most hits filed as inhibitors; hit rate 6.9% among 320,000; P. falciparum luciferase reporter growth, 96 h; note: potency is the fitted concentration of half-maximal effect; % is set by controls: 0 for no effect and ±100 for the full control effect
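Luminescence readout: decreased luciferase signal marks inhibited growth of reporter-expressing P. falciparum in infected red cells (2% hematocrit, 0.05% parasitemia final), exposed to compound two generations (96 h, 37 C, 5% CO2).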
SARS PLP yeast: SARS-CoV PLP inhibition in yeast; S. cerevisiae expressing SARS-CoV PLpro, growth rescue; Potency, µM (highest dose often 32.9 µM), without a hit: at the highest dose activity, positive = growth rescue, usual class: activators; hit rate 0.19% among 330,000; AID 485353; calls by dose curve; note: potency is the fitted concentration of half-maximal effect; 0% is about no effect; nearly all actives have a fitted effect of over 55% in size
Sm TGR block: blocks Schistosoma mansoni thioredoxin glutathione reductase. purified TGR, DTNB reduction, TNB absorbance 405 nm. Potency, µM (series often up to 114 µM), for inactives: top-dose activity change, negative = inhibition, usual class: inhibitors. hit rate 3% among 360,000. Q962Y6. AID 485364; note: potency is the fitted concentration of half-maximal effect; % is set by controls: 0 for no effect and ±100 for the full control effect; nearly all actives have a fitted effect of over 60% in size
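First, TGR (20 nM dispensed) and NADPH were mixed with compound. Second, a 15 min room-temperature incubation followed. Third, further NADPH and then DTNB were added to start the reaction. Finally, TNB absorbance was monitored kinetically.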
* hit, by the source's call; ? = inconclusive; . = no result given; [ ] = another dose, or the depositor's remark. Unless noted, calls come from the whole dose curve; as a rule, active = well fitted curve in the direction sought with a large enough effect; inconclusive = small, poorly fitted or top-dose-only effect, or another doubt; inactive = no such curve, though single readings can be large; an effect the other way counts as inactive or inconclusive.

SMILES | HCV inh | HCMV antiviral | Pf growth 48h | Pf growth 96h | SARS PLP yeast | Sm TGR block
COc1cc(SC)ccc1C(=O)Nc1cccc(C)n1 | 13µM* | 30 | 88% | 5% | 14% | -5%[57.1 µM]
O=C(COC(=O)/C=C/c1ccc(OC(F)F)cc1)NC1CCCCCC1 | 3% | -14 | . | . | 18% | .
CCOc1ccc(CN2CCN(Cc3cccc4c3OCO4)CC2CCO)cc1 (stereo unspecified) | -7% | -23 | 26% | ? | 0% | 0%
COc1cc(/C=N/NC(=O)CNC(=O)/C=C/c2ccco2)cc(OC)c1OC | 12% | 0 | 5% | 24% | 1% | 50µM*
CC(C)NC(=O)C1(C)CN(S(C)(=O)=O)CC(=O)N1CCCN1CCOCC1 (stereo unspecified) | . | 15 | . | . | . | .
CN(C)c1ccc(C(=O)c2ccc(N(C)C)cc2)cc1 | ? | 135 | . | 103% | -14% | 3%
O=C(Nc1ccc(Cl)c(Cl)c1)NC1CCS(=O)(=O)C1 (stereo unspecified) | 4% | -5 | 14% | 48% | 0% | -3%
COc1ccc(Nc2nnc(-c3ccc(C)c(S(=O)(=O)NCc4nc5ccccc5[nH]4)c3)c3ccccc23)cc1 | . | -95* | . | . | . | -4%
O=C(CCS(=O)(=O)c1cccc2nonc12)NCCc1ccccc1 | -1% | 16 | -5% | 1% | -2% | ?
CCCC1=Nc2cc(C(=O)N3CCC(C)CC3)ccc2Sc2ccc(C)cc21 | . | -3 | . | . | . | -1%
Cc1ccc([C@@H]2[C@@H]3C(=O)N(C)C(=O)[C@@H]3[C@]3(C)C(=O)N(Cc4ccc(-c5ccccc5)cc4)CC(=O)N23)o1 | 10% | 15 | 18% | 35% | -1% | ?
CC1CN(c2c(F)c(N)c3c(=O)c(C(=O)O)cn(C4CC4)c3c2F)CC(C)N1 (stereo unspecified) | . | . | 7.6µM* | 4.8µM* | . | .
Cc1nc2ccc(NS(=O)(=O)c3ccc4c(c3)OCCO4)cc2s1 | 3.2µM* | -33 | -17% | . | -2% | 1%
CCC(C)NCCOCCOc1ccc(Cl)c(C)c1C (stereo unspecified) | 10µM* | -83* | ? | 14% | -16% | -9%
O=c1cc(CSc2nc(NCc3ccccc3)c3ccccc3n2)nc2ccc(Cl)cn12 | 1% | 4 | 0% | ? | 5% | -5%
COc1ccc(O)c(/C=N/NC(=S)NCCc2ccccc2)c1 | ? | -19 | 2.6µM* | ? | -1% | -19%
COC(=O)c1cnc(Nc2nc(CN)cs2)nc1C(F)(F)F | . | 0 | . | . | . | .
Cn1cc(/C=N/NC(=O)COc2ccccc2[N+](=O)[O-])c2ccccc21 | ? | -64* | 172% | 105% | ? | -17%
O=C(COc1ccc(S(=O)(=O)N2CCOCC2)cc1)NCCc1ccc(Cl)cc1 | . | 40 | . | . | . | .
CC(Oc1ccc(F)cc1)C(=O)Nc1ccccc1N1CCCCC1 (stereo unspecified) | . | . | ? | 12µM* | -4% | 4%
O=C(N/N=C/c1ccncc1)c1cc2ccccc2cc1O | 3% | -13 | 15% | ? | 1% | 8%
Cc1ccc(C(=O)N[C@@H](C)CN2C3=NC[C@@H](Cc4ccccc4)N3C[C@H]2Cc2ccc(O)cc2)cc1Br | -3% | 11 | 5.2µM* | 2.9µM* | 0% | 50µM*
COc1ccc(N)c2c1C(=O)c1ccccc1C2=O | ? | 27 | 79% | ? | -97% | -11%
Cc1oc(-c2ccccc2F)nc1CS(=O)(=O)CC(=O)NCCCN1CC(C)CC(C)C1 (stereo unspecified) | -22% | -23 | ? | ? | 4% | 0%
CN1C[C@H](C(=O)NC2(C)OC3(O)[C@@H]4CCCN4C(=O)[C@H](Cc4ccccc4)N3C2=O)CC2c3cccc4[nH]cc(c34)C[C@H]21 (stereo partly specified) | 13% | 54 | . | . | . | .
SMILES | HCV inh | HCMV antiviral | Pf growth 48h | Pf growth 96h | SARS PLP yeast | Sm TGR block
COc1ccc2[nH]c(=O)c(CN(CCCN(C)C)C(=O)Nc3ccc(F)cc3)cc2c1 | ? | -5 | 13µM* | 54% | -2% | -3%
CC(=O)NC(c1ccco1)c1cc(Cl)c2ccccc2c1O (stereo unspecified) | . | 4 | -4% | 3% | -14% | 63µM*
COc1cccc(NC(=O)CSc2nc3c([nH]c4ccccc43)c(=O)n2-c2cccc(Cl)c2)c1 | . | -74* | . | . | . | 9%
CCOc1c(Br)cc(CNc2ccc3c(c2)OCCO3)cc1OC | ? | -82* | . | 0.83µM* | 3% | ?
COc1cc(C#Cc2c(-c3cncn3C)n(C)c3ccc(-c4cc(OC)c(OC)c(OC)c4)cc23)cc(OC)c1 | 11µM* | -3 | . | . | -4% | .
O=C1C(Cl)=C(NCCc2ccccc2)C(=O)c2ccccc21 | ? | -64* | . | . | . | .
CCN(CC)c1ncnc2c1[nH]c1ccccc12 | 11µM* | ? | 4.1µM* | . | -4% | 6%
CCOc1ccc(N(CC(=O)NCCSCc2ccco2)S(=O)(=O)c2ccc(F)cc2)cc1 | 25% | -8 | ? | 13% | -4% | 4%
COc1ccc(CN2CC(=O)N(c3cc(Cl)ccc3C)C2=S)cc1OC | ? | -17 | 7.4µM* | 0% | -3% | 15%
CN(C)c1ncc(S(=O)(=O)c2ccccc2)c(N)n1 | 7% | 12 | -1% | 4% | 0% | 16%
O=C(CSc1nnc(Cc2ccccc2)o1)N1CCc2ccccc21 | -18% | 12 | 11% | -23% | 4% | -1%
Cc1cc(O)c(CN2CCN(S(=O)(=O)c3cccs3)CC2)cc1C(C)C | ? | -14 | 1.7µM* | 4.1µM* | -3% | 0%
CCCOC(=O)C1=C(C)NC(=O)NC1c1cc2c(cc1Br)OCO2 (stereo unspecified) | 3% | -11 | ? | 10% | -1% | 31%
CCCCC(=O)Nc1ccnc(-c2cccnc2)n1 | -21% | 21 | 14% | 70% | -1% | -9%
N#CC1=C2N=C(N)c3ccccc3N2C2=C(C(=O)CCC2)C1c1cccc(Cl)c1 (stereo unspecified) | ? | -70* | ? | ? | 3% | -11%
Cc1ccc2nc(NC(=O)CNS(=O)(=O)c3ccc(Br)s3)sc2c1 | 11% | 14 | 67% | 30% | 1% | 0%
